High-throughput results: PubChem, National Center for Advancing Translational Sciences (NCATS)
NPSR antag: qHTS Assay for Antagonists of the Neuropeptide S Receptor: cAMP Signal Transduction. Q6W5P4. CHO-NPSR cells, cAMP TR-FRET, antagonist mode. Potency, µM (highest dose often 38.3 µM), for inactives: at the highest dose activity change, negative = inhibition, actives largely listed as inhibitors. 220,000 compounds, 1% hits. AID 1461, 2008; further: potency means the concentration at half of the fitted maximal effect; on the % scale 0 is the no-effect control and ±100 the full control effect; nearly all actives have a fitted effect of over 50% in size
PTHR1 ag: qHTS for PTHR1 Agonists: Primary Screen; Parathyroid hormone/parathyroid hormone-related peptide receptor (Homo sapiens), Q03431; HEK293 GP2 PTHR1 cells, GloSensor cAMP luminescence, 1 h; Potency, µM (series often up to 115 µM), inactives show top-dose activation, actives largely listed as activators; 410,000 compounds, 0.075% hits; AID 743266, 2014; further: potency means the concentration at half of the fitted maximal effect; nearly all actives have a fitted effect of over 55% in size
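HEK-293-derived GP2 cells expressing PTHR1 and a GloSensor cAMP reporter, 3,000/well, plated overnight, given luciferin plus IBMX (each 0.5 mM as added) for 1 h at 37 °C, then compound for 1 h at 37 °C. Luminescence was read after 15 min at room temperature.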
RXFP1 antagonist: qHTS Assay for Antagonists of the Relaxin Receptor RXFP1; AID 1259400, 2018; 350,000 compounds, 0.59% hits; activity change, negative = inhibition, % at 57.5 µM; Relaxin receptor 1 (Homo sapiens), Q9HBX9; HEK293-RXFP1, relaxin-stimulated cAMP HTRF, 30 min; active compounds read low;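 active means activity change of -60% or lower, but not beyond a set lower limit; inconclusive means change between -60% and -40%, or beyond the set limit; inactive means change above -40%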; further: on the % scale 0 is the no-effect control and ±100 the full control effect
Target sequence (Q9HBX9 whole entry, looked up): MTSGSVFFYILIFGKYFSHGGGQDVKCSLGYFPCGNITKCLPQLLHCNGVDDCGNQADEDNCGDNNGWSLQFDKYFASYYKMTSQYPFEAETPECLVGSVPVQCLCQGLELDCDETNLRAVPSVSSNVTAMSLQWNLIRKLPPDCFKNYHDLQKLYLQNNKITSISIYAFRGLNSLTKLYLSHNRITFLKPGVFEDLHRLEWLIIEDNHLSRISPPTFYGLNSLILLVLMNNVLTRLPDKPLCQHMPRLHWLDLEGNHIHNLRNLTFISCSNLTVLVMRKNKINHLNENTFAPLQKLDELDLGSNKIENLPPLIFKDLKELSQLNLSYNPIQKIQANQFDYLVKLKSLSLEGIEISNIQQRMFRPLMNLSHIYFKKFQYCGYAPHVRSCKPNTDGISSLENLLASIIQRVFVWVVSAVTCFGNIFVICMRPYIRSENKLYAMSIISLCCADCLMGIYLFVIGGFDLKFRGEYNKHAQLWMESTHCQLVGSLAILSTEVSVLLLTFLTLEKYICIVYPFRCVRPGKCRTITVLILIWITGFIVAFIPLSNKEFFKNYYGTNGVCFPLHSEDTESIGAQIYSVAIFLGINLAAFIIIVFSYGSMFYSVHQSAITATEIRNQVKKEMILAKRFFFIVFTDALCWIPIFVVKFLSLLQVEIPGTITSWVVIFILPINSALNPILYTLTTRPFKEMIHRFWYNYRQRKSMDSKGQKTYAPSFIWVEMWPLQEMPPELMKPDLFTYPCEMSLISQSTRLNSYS
TCR activator: Activators of T cell receptors: qHTS campaign; Potency, µM (series often up to 9.22 µM), for the others: at the highest dose activation of IL-2 secretion, usual class: activators; 330,000 tested, under 10 active; primary human leukocytes, anti-CD3, IL-2 HTRF, 48 h; further: % of control where 0% means no effect
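Activity was scored as IL-2 release from primary human leukocytes given only a TCR signal (a-CD3 beads) plus compound for 48 hr. Detection used a two-antibody HTRF format read at 665nm.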
RXFP1 ag: qHTS Assay for Agonists of the Relaxin Receptor RXFP1; Relaxin receptor 1 (Homo sapiens), Q9HBX9; HEK293T-RXFP1 cAMP TR-FRET, 30 min; response scale: percent of porcine relaxin response, buffer zero; Potency, µM (top dose mostly 57.5 µM), for the others: at the top dose activation, actives largely listed as activators; 370,000 compounds, 0.3% hits; AID 2676, 2010; further: potency means the concentration at half of the fitted maximal effect; on the % scale 0 is the no-effect control and ±100 the full control effect; nearly all actives have a fitted effect of over 60% in size
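cAMP rise read by TR-FRET after 30 min, 37C compound exposure (up to 58 uM) in RXFP1-transfected HEK293 cells with Ro 20174 present. EC50 from Hill-equation fits, with 29 nM porcine relaxin as 100% and buffer as basal.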
TSHR antagonist: Antagonists of the Thyroid Stimulating Hormone Receptor: HTS campaign; activity change, negative = inhibition, % at 11.5 µM; AID 504810, 2011; Thyrotropin receptor (Homo sapiens), P16473; 330,000 compounds, 0.2% hits; TSHR-expressing cells, TSH-stimulated cAMP HTRF, 2 h; active compounds read low;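 active means activity change below a set negative limit, meaning inhibition stronger than a set level, cut at about -70% in these data; inconclusive means activity change between two set negative limits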; further: on the % scale 0 is the no-effect control and ±100 the full control effect
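Inhibition of cAMP made by TSHR-expressing cells under TSH stimulation (4nM final, EC80; 2 h, 37 deg C) is quantified with a one-step lysis HTRF kit, anti-cAMP cryptate versus cAMP-d2.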
An asterisk follows results filed as active; i = inactive; ? = inconclusive; / = no result given; ! = not active in a repeat; [ ] = another dose, or the depositor's remark. The entries come from a sample that favours hits as a whole. Unless noted, the call rests on the fitted dose curve; in most records, active means well fitted curve in the direction sought with a large enough effect; inconclusive means small, poorly fitted or top-dose-only effect, or another doubt; inactive means no such curve, though single readings can be large; an effect the other way counts as inactive or inconclusive.

SMILES	NPSR antag	PTHR1 ag	RXFP1 antagonist	TCR activator	RXFP1 ag	TSHR antagonist
O=C1NC(=Nc2ccccc2)S/C1=C\C=C\c1ccco1	-41%	-34%	-102*	-7%[46.1 µM]	1%	1
CSc1ccc(C2c3c(oc4cc(C)cc(C)c4c3=O)C(=O)N2CCO)cc1 (centres undefined)	/	-4%	-3	/	2%	/
CC(C)OC(=O)c1c2nc3ccccc3nc2n2c1[nH]c(=O)c1ccccc12	10µM*	/	/	/	6%	3
COc1ccc(-c2nc3n(n2)C(c2cccnc2)C(C(N)=O)=C(C)N3)cc1 (centres undefined)	3%[46.1 µM]	i	-6	-2%	0%	0
Nc1nnnn1-c1ccccc1	/	/	-74*	/	/	/
O=C(c1ccc2c(c1)OCO2)N1CCN(c2ccc(Cl)cc2)CC1	-22%[46.1 µM]	-24%[57.5 µM]	-6	0%	-2%	-1
CCC(=O)N1CCc2cc(Br)cc(S(=O)(=O)CCC(=O)Nc3ccc(Cl)cc3)c21	/	i	-8	/	12%	/
Cc1ccccc1N1CCN(CCc2nnc3n2CCCC3)CC1	/	/	5	/	/	/
CC(COc1ccccc1)NN (centres undefined)	/	/	-11	/	/	/
CCOC(=O)c1c(-c2ccccc2)csc1NC(=O)c1cc(-c2cccc(OC)c2)on1	/	40µM*	12	/	3%	/
O=C(NCCc1csc(-c2ccc(F)cc2)n1)c1cccs1	/	-47%	-61*	/	1%	/
CC(=O)N1CCc2c(sc(NC(=O)C3CCCN3S(=O)(=O)c3cccs3)c2C(N)=O)C1 (centres undefined)	/	-4%	0	1%	1%	4
CC(C)(C)NC(=O)C(c1ccncc1)N(C(=O)Cn1nnc(-c2ccc(F)cc2)n1)c1cccc(F)c1 (centres undefined)	3%	10µM*	3	1%	1%	-10
CCc1ccc(C(O)(C(C)C)C(CN2CCOCC2)c2ccccc2)cc1 (centres undefined)	/	-16%	-78*	2%	-1%	-3
COc1cccc(N2CCN(c3ncnc4c3[nH]c3ccccc34)CC2C)c1 (centres undefined)	10µM*	/	/	5%[46.1 µM]	0%	-100*
COc1ccc(C(=O)NCCn2cc(SCc3cc(C)ccc3C)c3ccccc32)cc1	/	-43%	/	/	-1%	/
CCCCNC(=O)CSc1nc2cc3c(cc2c(=O)n1CCCC(=O)NCCc1ccc(OC)c(OC)c1)OCO3	-7%	12%	-76*!	-28%	1%	0
O=C(NC1CC(=O)N(c2ccccc2)C1)c1ccc(S(=O)(=O)N2CCCC2)cc1 (centres undefined)	/	i	-9	/	4%	/
CCOc1ccc(CN2CCc3nc(Nc4ccc5c(c4)OCCO5)ncc3C2)cc1	/	16%	-9	/	0%	/
Nc1c(C(=O)Nc2ccccc2Br)sc2nc(-c3cccs3)ccc12	/	i	11	/	?	/
C=CCn1cc(/C=N/Nc2nc3ccccc3[nH]2)c2ccccc21	10µM*	-3%	-38	-4%[46.1 µM]	3%	2
O=c1[nH]c2ccccc2c(=O)n1CCCl	/	/	11	/	/	/
COc1cccc(CNC(=O)CCCn2c(=S)[nH]c3cc4c(cc3c2=O)OCO4)c1	/	i	-71*	3%	21%	-12
O=c1c2ccccc2cnn1Cc1n[nH]c(=S)n1-c1cc(Cl)cc(Cl)c1	-2%	-6%	?	-4%[46.1 µM]	16%	-3
CCN1CCN(C2=C(NS(=O)(=O)c3ccc(NC(C)=O)cc3)C(=O)c3ccccc3C2=O)CC1	/	i	9	4%	0%	11
SMILES	NPSR antag	PTHR1 ag	RXFP1 antagonist	TCR activator	RXFP1 ag	TSHR antagonist
Cn1cc(Cl)c(C(=O)N/N=C/c2ccc3c4c(cccc24)CC3)n1	/	-39%	-7	2%	1%	-80*
CCOC(=O)/C(C#N)=C/c1cc2ccccc2nc1N1CCCCC1	?	-34%	-2	-4%	14µM*	9
CCc1ccc(NC(=O)N2CCN(Cc3nc4ccc(C)cc4o3)CC2)cc1	/	i	/	/	2%	/
COc1ccccc1C1(O)CCN(CC(=O)Nc2nc(-c3ccccc3)cs2)CC1	-5%	-31%	-76*	0%	-1%	-3
CCCN(C(=O)c1c(C)oc2ncn(CC(C)C)c(=O)c12)c1ccccc1C	/	-30%	/	/	0%	/
C#C[C@]1(OC(C)=O)CCC2C3CCC4=CC(=O)CC[C@@H]4C3CC[C@@]21C (some centres undefined)	/	-52%	/	-4%	3%	-88*
Cc1cccc2cc(/C=N/NC(=O)c3ccccc3O)c(Cl)nc12	-27%	-31%	-6	-4%[46.1 µM]	2%	-72*
OCc1cnc(SCc2ccccc2F)n1Cc1ccc(F)cc1	/	-20%	/	/	-3%	/
O=C(CSc1ncnc2ccccc12)Nc1cc(S(=O)(=O)N2CCCCC2)ccc1Cl	-20%	-16%	1	-3%[46.1 µM]	16µM*	28
Cc1ccccc1Nc1c(-c2ccco2)nc2c(C)cccn12	/	i	-3	/	5%	/
COc1cccc(N2CCN(C(=O)c3cccc(-n4c(C)nc5cccnc54)c3)CC2)c1	/	-46%	?	/	13%	/
O=C(/C=C/c1ccccc1[N+](=O)[O-])c1ccccc1Br	-48%	-78%	-72*	-5%	0%	5
CC(Oc1ccccc1)C(=O)Nc1nc(-c2ccncc2)cs1 (centres undefined)	/	-22%	-3	-1%	-1%	-2
O=[N+]([O-])c1ccc(O)c(C=Nc2cccc3ccccc23)c1	/	i	-96*	0%	1%	2
Cc1ccc(C)n1-c1ccc(C(=O)NCc2ccncc2)cc1	8%	-31%	4	2%	0%	8
COc1cc(/C=N/NC(=O)Cn2cnc3c2c(=O)n(C)c(=O)n3C)cc(OC)c1OC	12%	i	-6	11%	19%	3
O=C(CSc1ccccn1)Nc1cccc2ccccc12	5%	i	-4	5%	1%	-116*
COc1ccc(NC(=O)CCc2c(C)nn(-c3ccc(N4CCCC4)nn3)c2C)cc1Cl	/	-20%	-23	/	-2%	/
Cc1ccc2c(Cl)cc(Cl)c(O)c2n1	/	-2%	-7	-7%	/	/
CCCCNC(=O)c1ccc2c(=O)n(CCCOCC)c(=S)[nH]c2c1	-20%[46.1 µM]	-42%	-7	-1%	11%	11
